{"source": "PubChem BioAssay (NCATS)", "note": "The source made the active and inactive calls. A call without a number means that no potency is given here. The call rests on the fitted dose curve; in most records, active means well fitted curve in the direction sought with a large enough effect; inconclusive means small, poorly fitted or top-dose-only effect, or another doubt; inactive means no such curve, though single readings can be large or run the other way.", "data": [{"biological_target": "T1, Hexokinase-4 (Homo sapiens) + Glucokinase regulatory protein (Homo sapiens) (UniProt P35557+Q14397)", "T1 sequence (P35557 whole entry, looked up)": "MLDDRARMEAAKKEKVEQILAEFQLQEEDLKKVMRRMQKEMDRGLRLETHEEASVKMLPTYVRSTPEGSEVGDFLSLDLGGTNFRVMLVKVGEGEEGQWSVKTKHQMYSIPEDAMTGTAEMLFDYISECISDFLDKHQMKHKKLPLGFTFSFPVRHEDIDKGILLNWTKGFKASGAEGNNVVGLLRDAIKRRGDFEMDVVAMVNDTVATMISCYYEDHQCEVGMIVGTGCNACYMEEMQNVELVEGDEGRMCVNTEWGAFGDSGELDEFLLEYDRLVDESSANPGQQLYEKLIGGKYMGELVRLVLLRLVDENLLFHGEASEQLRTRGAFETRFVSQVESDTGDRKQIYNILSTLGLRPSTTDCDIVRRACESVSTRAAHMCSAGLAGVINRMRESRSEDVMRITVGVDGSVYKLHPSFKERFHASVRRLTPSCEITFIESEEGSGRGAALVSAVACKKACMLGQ", "T1 sequence (Q14397 whole entry, looked up)": "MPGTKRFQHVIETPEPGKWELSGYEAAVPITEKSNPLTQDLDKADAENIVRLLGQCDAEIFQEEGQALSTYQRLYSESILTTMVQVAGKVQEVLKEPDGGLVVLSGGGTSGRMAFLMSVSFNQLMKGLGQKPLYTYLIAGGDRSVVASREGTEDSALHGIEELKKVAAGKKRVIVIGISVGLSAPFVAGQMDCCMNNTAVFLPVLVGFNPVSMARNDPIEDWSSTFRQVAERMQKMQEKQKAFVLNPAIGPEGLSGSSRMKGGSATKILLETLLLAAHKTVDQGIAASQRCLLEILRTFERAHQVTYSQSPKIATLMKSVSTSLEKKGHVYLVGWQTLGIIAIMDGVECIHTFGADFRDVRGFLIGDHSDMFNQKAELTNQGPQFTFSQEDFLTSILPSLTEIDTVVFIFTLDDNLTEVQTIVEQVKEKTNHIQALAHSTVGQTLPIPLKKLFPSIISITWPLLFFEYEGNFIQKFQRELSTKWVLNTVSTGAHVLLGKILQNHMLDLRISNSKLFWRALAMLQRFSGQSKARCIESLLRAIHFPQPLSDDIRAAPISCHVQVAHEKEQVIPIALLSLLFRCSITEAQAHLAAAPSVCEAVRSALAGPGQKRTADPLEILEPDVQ", "test": "qHTS assay for inhibitors of recombinant human GCK-GKRP interaction: ADP-Glo assay (AID 743206)", "conditions": "ADP-Glo luminescence, 60 min; series mostly up to 76.9 µM", "in_short": "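GST-GCK and FLAG-GKRP (15 nM each in the dispensed mix, with 2 uM S6P) react with 0.4 mM ATP and 5 mM glucose (final) in Hepes pH 7.6 for 60 min at room temperature. ADP is measured by ADP-Glo luminescence.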", "values": [{"smiles": "N[C@@H](CC(=O)O)C(=O)O", "Potency": "inactive"}, {"smiles": "N=c1ccn2c(n1)O[C@H]1[C@H](O)[C@@H](CO)O[C@H]12", "Potency": "inactive"}, {"smiles": "CCCCCCCCCCCCCCCC(=O)OC(CC(=O)O)C[N+](C)(C)C", "note": "(centres undefined)", "Potency": "inactive"}, {"smiles": "NC(=O)C1=CN(C2OC(COP(=O)(O)OP(=O)(O)OC[C@H]3O[C@@H](n4cnc5c(N)ncnc54)[C@H](OP(=O)(O)O)[C@@H]3O)C(O)C2O)C=CC1", "note": "(some centres undefined)", "Potency": "inactive"}, {"smiles": "N#C/C(=C\\c1c[nH]c2ccccc12)C(=O)c1ccc(O)c(O)c1", "Potency": "inactive"}, {"smiles": "Cc1ccc(S(=O)(=O)/C=C/C#N)cc1", "Potency": "inactive"}, {"smiles": "CCCC1(C)C(C#N)(C#N)C1(C#N)C#N", "Potency": "inactive"}, {"smiles": "Cn1c(=O)c2[nH]c(-c3ccccc3)nc2n(C)c1=O", "Potency": "inactive"}, {"smiles": "O=C(c1cc(O)c(O)c([N+](=O)[O-])c1)c1ccccc1F", "Potency": "inactive"}, {"smiles": "CN(C)c1nc(N)c(C(=O)N=C(N)N)nc1Cl", "Potency": "inactive"}, {"smiles": "O=C(O)CC1CCCc2ccccc2C1O", "note": "(centres undefined)", "Potency": "inactive"}, {"smiles": "C[C@@H](CN1CCC(Cc2ccccc2)CC1)[C@@H](O)c1ccc(O)cc1", "Potency": "inactive"}, {"smiles": "Ic1ccc(N2CCN(Cc3c[nH]c4ncccc34)CC2)cc1", "Potency": "inactive"}, {"smiles": "COc1ccccc1N1CCN(CCCCNS(=O)(=O)c2cccc3c(N(C)C)cccc23)CC1", "Potency": "inactive"}, {"smiles": "CC(=O)SCC[N+](C)(C)C", "Potency": "inactive"}, {"smiles": "CN(C)C(N)=NCCC[C@H](N)C(=O)O", "Potency": "inactive"}, {"smiles": "CCCCCCCCCCCCCCCC(=O)NCC(COP(=O)([O-])OCC[N+](C)(C)C)OCC", "note": "(centres undefined)", "Potency": "inactive"}, {"smiles": "CO/S(=N\\S(=O)(=O)c1ccc(Cl)cc1)c1ccc([N+](=O)[O-])cc1", "note": "(centres undefined)", "Potency": "inactive"}, {"smiles": "CC(C)NC[C@@H](O)c1ccc(O)c(O)c1", "Potency": "inactive"}, {"smiles": "Cn1ncc(S(=O)(=O)Cc2ccccc2)c(Br)c1=O", "Potency": "inactive"}, {"smiles": "CNC(=O)[C@H]1O[C@@H](n2cnc3c(NCc4ccc(N)cc4)ncnc32)[C@H](O)[C@@H]1O", "Potency": "inactive"}, {"smiles": "CN1C2CCC1CC(OC(=O)C(O)c1ccccc1)C2", "note": "(centres undefined)", "Potency": "inactive"}, {"smiles": "CCC1C(=O)OCC1Cc1cncn1C", "note": "(centres undefined)", "Potency": "inactive"}, {"smiles": "O=C1O/C(=C/Br)CCC1c1cccc2ccccc12", "note": "(centres undefined)", "Potency": "inactive"}, {"smiles": "Nc1nc(Cl)nc2c1ncn2[C@@H]1O[C@H](COP(=O)(O)OP(=O)(O)OP(=O)(O)O)[C@@H](O)[C@H]1O", "Potency": "inactive"}, {"smiles": "CCCCCCCCc1ccc(-c2ccc(C(=O)O)cc2)cc1", "Potency": "inactive"}, {"smiles": "CSc1nc(N)c2ncn([C@@H]3O[C@H](COP(=O)(O)OP(=O)(O)OP(=O)(O)O)[C@@H](O)[C@H]3O)c2n1", "Potency": "inactive"}, {"smiles": "Cc1cc(NC2CCCCC2)nc(-n2nc(C)cc2C)n1", "Potency": "inactive"}, {"smiles": "C[N+](C)(CCCCCC[N+](C)(C)CCCN1C(=O)c2cccc3cccc(c23)C1=O)CCCN1C(=O)c2cccc3cccc(c23)C1=O", "Potency": "inactive"}, {"smiles": "CC(N)C(=O)OC(C)(C)Cc1ccc(Cl)cc1", "note": "(centres undefined)", "Potency": "inactive"}, {"smiles": "Cn1cc(C2=C(c3ccc(Cl)cc3Cl)C(=O)NC2=O)c2ccccc21", "Potency": "inactive"}, {"smiles": "O=C(c1ccc(Cl)cc1)N1CCN(c2ccc([N+](=O)[O-])c3ncccc23)CC1", "Potency": "inactive"}, {"smiles": "O=C(O)c1cc([N+](=O)[O-])ccc1NCCCc1ccccc1", "Potency": "inactive"}, {"smiles": "Cc1cc(NC(=O)Nc2ccc3c(ccn3C)c2)sn1", "Potency": "inactive"}, {"smiles": "CN1CCc2ccccc2Cc2[nH]c3ccccc3c2CC1", "Potency": "inactive"}]}, {"biological_target": "T1, Hexokinase-4 (Homo sapiens) + Glucokinase regulatory protein (Homo sapiens)", "test": "qHTS assay for inhibitors of recombinant human GCK-GKRP interaction: HTRF assay (AID 743207)", "conditions": "recombinant GCK-GKRP HTRF binding, 60 min, with sorbitol-6-phosphate; series mostly up to 57.5 µM", "in_short": "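Steps: dispense GCK–GKRP complex (5 nM each, GST- and FLAG-tagged) with 2 uM S6P; pin in compounds; add XL665/Eu-cryptate-labelled antibodies; incubate 60 min at room temperature; read time-resolved FRET at 665 and 615 nm.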", "values": [{"smiles": "CCCCCCCCCCCCCCCC(=O)OC(CC(=O)O)C[N+](C)(C)C", "note": "(centres undefined)", "Potency": "inactive"}, {"smiles": "NC(=O)C1=CN(C2OC(COP(=O)(O)OP(=O)(O)OC[C@H]3O[C@@H](n4cnc5c(N)ncnc54)[C@H](OP(=O)(O)O)[C@@H]3O)C(O)C2O)C=CC1", "note": "(some centres undefined)", "Potency": "inactive"}, {"smiles": "Cc1ccc(S(=O)(=O)/C=C/C#N)cc1", "Potency": "inactive"}, {"smiles": "O=C(c1cc(O)c(O)c([N+](=O)[O-])c1)c1ccccc1F", "Potency": "inactive"}, {"smiles": "O=C(O)CC1CCCc2ccccc2C1O", "note": "(centres undefined)", "Potency": "inactive"}, {"smiles": "Ic1ccc(N2CCN(Cc3c[nH]c4ncccc34)CC2)cc1", "Potency": "inactive"}, {"smiles": "COc1ccccc1N1CCN(CCCCNS(=O)(=O)c2cccc3c(N(C)C)cccc23)CC1", "Potency": "inactive"}, {"smiles": "CC(=O)SCC[N+](C)(C)C", "Potency": "inactive"}, {"smiles": "CN(C)C(N)=NCCC[C@H](N)C(=O)O", "Potency": "inactive"}, {"smiles": "CC(C)NC[C@@H](O)c1ccc(O)c(O)c1", "Potency": "inactive"}, {"smiles": "CNC(=O)[C@H]1O[C@@H](n2cnc3c(NCc4ccc(N)cc4)ncnc32)[C@H](O)[C@@H]1O", "Potency": "inactive"}, {"smiles": "CCC1C(=O)OCC1Cc1cncn1C", "note": "(centres undefined)", "Potency": "inactive"}, {"smiles": "O=C1O/C(=C/Br)CCC1c1cccc2ccccc12", "note": "(centres undefined)", "Potency": "inactive"}, {"smiles": "CCCCCCCCc1ccc(-c2ccc(C(=O)O)cc2)cc1", "Potency": "inactive"}, {"smiles": "CSc1nc(N)c2ncn([C@@H]3O[C@H](COP(=O)(O)OP(=O)(O)OP(=O)(O)O)[C@@H](O)[C@H]3O)c2n1", "Potency": "inactive"}, {"smiles": "Cc1cc(NC2CCCCC2)nc(-n2nc(C)cc2C)n1", "Potency": "inactive"}, {"smiles": "C[N+](C)(CCCCCC[N+](C)(C)CCCN1C(=O)c2cccc3cccc(c23)C1=O)CCCN1C(=O)c2cccc3cccc(c23)C1=O", "Potency": "inactive"}, {"smiles": "Cn1cc(C2=C(c3ccc(Cl)cc3Cl)C(=O)NC2=O)c2ccccc21", "Potency": "inactive"}, {"smiles": "O=C(O)c1cc([N+](=O)[O-])ccc1NCCCc1ccccc1", "Potency": "inactive"}]}]}
